Data on 5 molecules can be found in ChEMBL document CHEMBL4513135, “CO-ADD screening of IQOG CSIS (Spain) compounds”.

The structures appear in SMILES notation. Out of some 21,000 compounds screened, fewer than 10 showed an effect of 50% or more. These entries were drawn from the full list. Potency and affinity values are given separately.

The subject of this experiment is Acinetobacter baumannii. The conditions noted are these: Concentration 32 ug.mL-1; ASSAY_TEST Inhibition of Bacterial Growth; detection method Absorption (OD600); MEDIA CAMHB; plate type 384well; NBS; CORNING #3640; time 18 hr.
With `C#CCN(C)c1nc(NCCC2CCN(Cc3ccccc3)CC2)c(C#N)cc1C#N.Cl`, the Inhibition is -7.83%. With `CCOC(=O)C1=C(C)Oc2nc3c(c(N)c2C1c1nccn1C)CCC3` (stereo not given) the figure was 0.84%; with `Nc1nc(N)c(C=O)c(-c2ccccc2)c1C=O`, 5.37%. With `Cn1ccnc1C1C2=C(CC(C)(C)CC2=O)Oc2nc3c(c(N)c21)CCCC3` (stereo not given) the figure was -5.19%; with `N#CC1=C(Cl)Oc2c(ccc3ccccc23)C1c1ccc([N+](=O)[O-])cc1` (stereo not given), -15.4%.

The term Inhibition denotes the drop in the measured response relative to a control, in per cent.
